Among all 1,400 compounds or so, about 100 (7.1%) were called active. How the calls were made is not given here. These entries were drawn from the full list. Measured potencies and affinities stand elsewhere.
Assay: viability loss in Vero cells – cell-based, plate reader, cherry-pick samples, cytotoxicity control, dose response (AID 687020);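 further: compounds incubated with cells for three days before luminescence read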
Settings: series mostly up to 19.5 µM; activity change, negative = toxicity: at the top concentration

Compound	activity change, negative = toxicity
O=C(c1cccc(-c2cccc3nccn23)c1)N1CCOCC1	5.83% (inactive)
O=C(c1ccc2nccnc2c1)N1CCN(c2ccccc2)CC1	-11.1% (inactive)
CCCCCCCCN1C(=O)[C@H](CC(=O)NCCC(C)C)C[C@@]2(C(=O)OCC)CCCC=C12	-10.3% (inactive)
CCN1CCN(c2ccc(S(=O)(=O)N3CCCCC3)cc2NC(=O)c2ccc(C)c(C)c2)CC1	-1.07% (inactive)
Cn1c(=O)n(C)c2cc(N3CCOCC3)c(NC(=O)c3ccc(F)cc3)cc21	-1.46% (inactive)
CNC[C@@H]1OCCCC[C@H](C)Oc2ccc(NS(C)(=O)=O)cc2C(=O)N([C@@H](C)CO)C[C@@H]1C	7.65% (inactive)
C=CCc1ccc(OCCCNCc2ccccc2)c(OC)c1	4.77% (inactive)
CN1CCN(CCOc2ccc(-c3ccccc3)cc2)CC1	-3.13% (inactive)
c1ccc(-c2ccc(OCCN3CCOCC3)cc2)cc1	-30.8% (inactive)
CCc1cccc(OCCN2CCCC2)c1	7.48% (inactive)
Cc1cccc(OCCCN2CCC(C(O)(c3ccccc3)c3ccccc3)CC2)c1	-11.6% (inactive)
COc1ccccc1CN1CCCC(N2CCN(c3ccccc3OC)CC2)C1 (centres undefined)	-25.9% (inactive)
CCc1cc2c(=O)[nH]c(COC)nc2s1	-6.45% (inactive)
CN(C(=O)COC(=O)c1ccc(S(=O)(=O)N2CCOCC2)cc1)c1ccccc1	-15.2% (inactive)
COC(=O)[C@@H]1C[C@H]2CC[C@H](O)C[C@H]2N1Cc1ccc(C(F)(F)F)cc1	-4.52% (inactive)
COc1ccc(CNC(=O)C2CC(c3ccc(C(F)(F)F)cc3)=NO2)cc1 (centres undefined)	-24.9% (inactive)
Nc1cccc(O)c1	-6.53% (inactive)
COc1cc(CNc2nccn3ccnc23)cc(OC)c1	-9.02% (inactive)
NC(=O)C1CCN(CC(O)COc2ccc(-c3ccccc3)cc2)CC1 (centres undefined)	-5.66% (inactive)
CCc1ccc(OCC(O)CN2CCN(c3ccccc3)CC2)cc1 (centres undefined)	-5.9% (inactive)
COCC#Cc1ccc2c(c1)O[C@@H](CN(C)C(=O)Nc1ccccc1F)[C@H](C)CN([C@@H](C)CO)S2(=O)=O	0.743% (inactive)
C[C@H]1CN([C@@H](C)CO)C(=O)Cc2cc(NC(=O)CCCCCC(=O)Nc3ccccc3N)ccc2O[C@H]1CN(C)Cc1ccc(C(F)(F)F)cc1	1.41% [at 21 µM] (inactive)
O=C(NNc1c(F)c(F)cc(F)c1F)C1CCN(S(=O)(=O)c2ccccc2F)CC1	-10.5% (inactive)
CC1(C(=O)NS(=O)(=O)c2ccccc2C(F)(F)F)CCN1C(=O)CCc1ccccc1 (centres undefined)	-2.6% (inactive)
C[C@H](CO)N1C[C@H](C)[C@H](CN(C)C(=O)Nc2cccc3ccccc23)OCCCC[C@H](C)Oc2ccc(NS(=O)(=O)c3cn(C)cn3)cc2C1=O	0.574% (inactive)

Compound	activity change, negative = toxicity
COc1ccc(C(C)NC(=O)c2ccccc2Cl)cc1OC (centres undefined)	1.27% (inactive)
CCS(=O)(=O)Nc1ccc(C(=O)NCCSc2ccccc2)cc1	-8.4% (inactive)
COc1ccccc1N(CC(=O)N1CCCC1)S(=O)(=O)c1ccc(C)cc1	-2.96% (inactive)
COc1ccc(OC)c(-c2cc(C(=O)NC3CCCC3)c3ccccc3n2)c1	-9.23% (inactive)
COc1ccc(C(=O)N2CCN(C3CCCCC3)CC2)cc1OC	-10.2% (inactive)
Cc1cc(N2CCN(C)CC2)n2nc(-c3ccc(Cl)cc3)nc2n1	-1.64% (inactive)
COc1ccc(-c2nc(NCCCN(C)C)c3ccccc3n2)cc1	-20.6% (inactive)
COc1ccc2nc(NN=Cc3cccc(C)n3)cc(C)c2c1	-10.1% (inactive)
C[C@@H]1CN([C@H](C)CO)C(=O)c2cc(NC(=O)c3ccccc3)ccc2O[C@@H](C)CCCCO[C@@H]1CN(C)Cc1ccc(C(=O)O)cc1	-0.937% (inactive)
C[C@@H]1CCCCO[C@@H](CN(C)Cc2ccc(C(=O)O)cc2)[C@H](C)CN([C@H](C)CO)C(=O)c2cc(NC(=O)c3ccccc3)ccc2O1	-7.9% (inactive)
Cc1ccc(CN(C)c2ccc(S(=O)(=O)N3CCCC3)cn2)cc1	-3.39% (inactive)
COc1cc(C(=O)NCc2cccc(Cl)c2)ccc1OCC(=O)N1CCOCC1	2.08% (inactive)
COc1ccc(C(=O)NCCOc2cccc(Oc3ccccc3)c2)cc1OC	-17.2% (inactive)
O=C(C[C@@H]1CC[C@@H]2[C@H](COC[C@H](O)CN2Cc2cccc(Cl)c2)O1)N1CCOCC1	-2.6% (inactive)
COC(=O)C1=C(C)N(Cc2cccc(C(F)(F)F)c2)C(=NCC2CC2)NC1c1ccc(F)cc1 (centres undefined)	-0.751% (inactive)
C[C@@H]1CN([C@@H](C)CO)C(=O)c2cc(NS(=O)(=O)c3ccc(F)cc3)ccc2O[C@@H](C)CCCCO[C@@H]1CN(C)C(=O)CCCN(C)C	-2.95% (inactive)
CCOC(=O)Nc1ccc(N2CCOCC2)c(S(=O)(=O)N2CCOCC2)c1	-7.3% (inactive)
O=C(CC1NCCN(Cc2ccccc2)C1=O)Nc1ccccc1 (centres undefined)	-3.62% (inactive)
CCCCN1C[C@H](Cc2ccccc2)[C@@H](CC(=O)Nc2ccccc2)C1=O	-6.93% (inactive)
Cc1ccc(S(=O)(=O)N(c2nc(NC(C)C)nc(NC(C)C)n2)n2cnnc2)cc1	-22% (inactive)
C=CCOc1ccccc1OCC(O)CNC(C)C (centres undefined)	4.09% (inactive)
N#C[C@@H]1[C@H](c2ccc(C#Cc3ccccc3F)cc2)[C@H](CO)N1C(=O)C1CCC1	-7.04% (inactive)
CC(C)CCn1c2ccccc2c2cc(CC(N)=O)ccc21	-9.09% (inactive)
CC1(Cc2cccc(F)c2)C(=O)Nc2ccc(-c3cccnc3)cc21 (centres undefined)	2.56% (inactive)
COc1cc(OC)cc(C(=O)Nc2ccc3nc4n(c(=O)c3c2)CCCC4)c1	-1.48% (inactive)

Compound	activity change, negative = toxicity
O=C(Nc1ccc2nc3n(c(=O)c2c1)CCCC3)c1ccccc1F	-0.515% (inactive)
CC(C)(C)c1ccc(C(=O)Nc2ccc3c(c2)C(=O)NC3=O)cc1	-3.44% (inactive)
CC(NC(=O)c1ccccc1)C(=O)OCn1nnc2ccccc2c1=O (centres undefined)	2.95% (inactive)
CCCc1nc2ccccc2n1C(C)C(=O)NC(C)(C)C (centres undefined)	-9.03% (inactive)
Cc1cc(C)cc(NC(=O)Cn2nnc(C(=O)NCc3cccs3)c2N)c1	-0.976% (inactive)
CN(C)CCCN1c2ccccc2Sc2ccc3ccccc3c21	-27.7% (inactive)
CC(C)NC(=O)Nc1ccc2c(c1)C(=O)N([C@H](C)CO)C[C@H](C)[C@H](CN(C)CC1CC1)OCCCC[C@@H](C)O2	-0.509% (inactive)
CCCN1[C@H](C(=O)NCC(F)(F)F)[C@@H](CO)[C@@H]2Cn3c(ccc(-c4ccccc4)c3=O)[C@@H]21	-4.76% (inactive)
CCOC(=O)c1ccc(NC(=O)c2nc[nH]c2C(=O)NC[C@H](C)O)cc1	-3.85% (inactive)
C[C@H](CO)N1C[C@H](C)[C@@H](CN(C)S(C)(=O)=O)Oc2ccc(NC(=O)Nc3ccccc3)cc2C1=O	-2.06% (inactive)
CCN(C)C1CN(Cc2cn(Cc3ccccc3)nn2)S(=O)(=O)C1 (centres undefined)	2.96% (inactive)
Cc1ccc(Cn2cc(CN3CC(N4CCSCC4)CS3(=O)=O)nn2)cc1 (centres undefined)	-18.6% (inactive)
COc1ccc(-c2cnc3n2CCCCC3)cc1	-10.8% (inactive)
CC(=O)N1CCN(C(=O)COC(=O)COc2c(C)cc(C)cc2C)CC1	-0.176% (inactive)
COc1cccc(NC(=O)CN(C)C(=O)Cc2ccc3c(c2)OCCO3)c1	-3.6% (inactive)
Cc1ccc(S(=O)(=O)N2CCOCC2)cc1NC(=O)CN(C)CC(=O)Nc1cccc(F)c1	-8.86% (inactive)
COC(=O)c1cn(C(=O)c2ccc(OC)c(OC)c2)c2ccccc12	-6.84% (inactive)
COc1ccc(COC(=O)C2=C(C)NC(=O)NC2c2ccccc2F)cc1 (centres undefined)	-12.5% (inactive)
CCCN1CCC(=O)N([C@H](CSc2ccccc2)Cc2ccccc2)CC1	-25.2% (inactive)
N#CC[C@H](c1ccccc1)N1CCN(Cc2ccccc2)CCC1=O	-10% (inactive)
CC(C)C[C@@H](COc1ccccc1)N1CCN(CCc2ccccc2)CCC1=O	-23.9% (inactive)
CCN(CC)C(=O)C1CCN(Cc2ccc(OCc3ccccc3)cc2)CC1	-30.8% (inactive)
Cc1noc(C)c1NC(=O)Nc1ccc2c(c1)CC(=O)N([C@@H](C)CO)C[C@H](C)[C@@H](CN(C)C(=O)Nc1ccccc1)O2	6.21% (inactive)
CCOc1ccc2[nH]cc(S(=O)(=O)c3ccc(C)cc3)c(=O)c2c1	-24.2% (inactive)
COc1ccc(NC(=O)c2cc3ccccc3cc2O)cc1	6.74% (inactive)

Compound	activity change, negative = toxicity
O=C(Oc1ccccc1)c1ccccc1C(=O)Oc1ccccc1	-7.5% (inactive)
COc1ccc(N2CCN(CC(O)COc3ccc(F)cc3)CC2)cc1 (centres undefined)	-1.99% (inactive)
Clc1cc(Br)ccc1OCCCn1ccnc1	-4.92% (inactive)
Clc1cc(Br)ccc1OCCOCCN1CCCC1	-12.9% (inactive)
N#CCc1ccc(NC(=O)c2cc(S(=O)(=O)N3CCOCC3)ccc2Cl)cc1	4.07% (inactive)
COc1ccc(-c2cc(N3C(=O)Nc4ccccc4N3O)n[nH]2)cc1OC	-3.7% (inactive)
CCNC(=O)N(C)C[C@H]1N[C@@](CC)(C(=O)OC)[C@H]2C(=O)N(Cc3ccccc3)C(=O)[C@@H]12	3.78% (inactive)
Cc1ccccc1N1Cc2ccccc2C1=O	-17.1% (inactive)
CN1CCN(S(=O)(=O)c2cccs2)CC1	-29.2% (inactive)
COc1ccc(S(=O)(=O)N2CCCCC2c2cc(C(=O)Nc3ccccc3)no2)cc1 (centres undefined)	-19.9% (inactive)
O=C(NCc1ccc(Cl)c(Cl)c1)c1cc(C2CCCCN2C(=O)OCCF)on1 (centres undefined)	-31.1% (inactive)
Cc1ccc(F)cc1C(=O)N1CCCCC1c1cc(C(=O)NC(C)C)no1 (centres undefined)	-4.27% (inactive)
COC(=O)N1CCCCC1c1cc(C(=O)Nc2ccccc2Cl)no1 (centres undefined)	-0.256% (inactive)
Cc1ccc(NC(=O)C2CCN(S(C)(=O)=O)CC2)cc1Cl	-5.63% (inactive)
C[C@H](NC(=O)[C@H]1[C@H](CO)[C@H]2Cn3c(cccc3=O)[C@@H]1N2Cc1cccnc1)c1ccccc1	-1.47% [at 21 µM] (inactive)
CC(C)(C(=O)N1CCC1(C)C(=O)Nc1ccccc1Br)c1ccccc1 (centres undefined)	-3.5% (inactive)
Cc1c(C(=O)NCc2ccc(C#N)cc2)sc(=O)n1Cc1ccccn1	-13.9% (inactive)
COc1ccc2oc(C(=O)OC(C)C(=O)N3CCC(C)CC3)c(C)c2c1 (centres undefined)	0.402% (inactive)
Cc1ccc2oc(C(=O)N(Cc3ccncc3)CC3CCCO3)c(C)c2c1 (centres undefined)	-16.3% (inactive)
Cc1ccc(S(=O)(=O)Nc2ccc(O)c3ncccc23)cc1	-6.4% (inactive)
COCCNC(=O)C1CCC(CNS(=O)(=O)c2ccc(F)cc2)CC1 (centres undefined)	-5.15% (inactive)
CCCC(=O)Nc1ccc2nn(-c3ccc(OC)cc3)nc2c1	-10.6% (inactive)
COc1cc(C(=O)OCCCN2CCOCC2)cc(OC)c1OC	-18.3% (inactive)
CCN(CC)S(=O)(=O)c1cccc(C(=O)NCC2(N3CCOCC3)CCCCC2)c1	-17.2% (inactive)
